# PubChem BioAssay (EPA / NIEHS)
# Records with an inconclusive call do not appear. Calls of active or inactive are those of the source. How the source made its calls, unless noted: active means hit-call score of the fitted dose curve at least 0.9, where 1 is the maximum; inactive means score below 0.9.
# Experiments:
# [1] = CCTE_Shafer_MEA_dev_bursting_electrodes_number: CCTE's Neural Network Formation Assay for Number of Bursting Electrodes, Shafer Lab (AID 2284043; active means hit-call score of the fitted dose curve at least 0.9, where 1 is the maximum)
# In short: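 Read-out is the per-well number of electrodes bursting at least once every 2 minutes, recorded on days 5, 7, 9 and 12 and collapsed by trapezoidal area under the curve. Cultures were primary rat cortical neurons on MEA plates, treated continuously from plating.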
# [2] = CCTE_Shafer_MEA_dev_per_burst_interspike_interval: CCTE's Neural Network Formation Assay for Burst Interspike Interval, Shafer Lab (AID 2284044);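 further: mean spike spacing inside bursts as AUC over recordings on days 5 7 9 12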
# In short: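 Developmental network-formation MEA in primary rat cortical cultures with exposure spanning days 0–12. Within-burst ISI is averaged per well and integrated across recording days by area under the curve, with DMSO as negative control baseline.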
# [3] = CCTE_Shafer_MEA_dev_burst_duration_mean: CCTE's Neural Network Formation Assay for Mean Burst Duration, Shafer Lab (AID 2284045)
# In short: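 Read-out: average first-to-last-spike interval within single-electrode bursts, averaged over bursting electrodes per well, then summarised as area under the curve across days 5, 7, 9 and 12. Developing rat cortical networks were exposed from day 0.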
# [4] = CCTE_Shafer_MEA_dev_inter_network_spike_interval_mean: CCTE's Neural Network Formation Assay for Mean Inter-network Spike Interval, Shafer Lab (AID 2284047)
# In short: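 Primary rat cortical neurons on 16-electrode MEA wells, exposed from plating day 0 through DIV 12, compound renewed at DIV 5 and 9 media changes. Mean interval between network-spike peaks recorded DIV 5, 7, 9, 12; collapsed as trapezoidal AUC, fitted downward versus DMSO.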
# [5] = CCTE_Shafer_MEA_dev_network_spike_number: CCTE's Neural Network Formation Assay for Number of Network Spikes, Shafer Lab (AID 2284048);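 further: synchronized bursts across electrodes counted on days 5 7 9 12 and integrated as AUC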
# In short: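 Developing networks of primary rat cortical neurons are treated over 12 days starting at plating, with media and compound fully replaced on DIV 5 and 9. Network spike counts from four recording days are integrated as trapezoidal AUC.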
# [6] = CCTE_Shafer_MEA_dev_network_spike_peak: CCTE's Neural Network Formation Assay for Mean Number of Electrodes in Network Spike, Shafer Lab (AID 2284049)
# In short: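 Rat cortical primary culture, 1.5 x 10^5 cells/well, 48-well MEA (16 electrodes/well). Dosing day 0 through DIV 12, full media/compound exchange DIV 5, 9. AxIS adaptive spike detection; AUC over days 5/7/9/12; loss-of-signal vs DMSO.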
# [7] = CCTE_Shafer_MEA_dev_spike_duration_mean: CCTE's Neural Network Formation Assay for Mean Spike Duration, Shafer Lab (AID 2284051);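 further: mean network spike duration pooled as area under curve over DIV 5 to 12 recordings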
# In short: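 Primary rat cortical neurons on 16-electrode MEA wells (PEI-coated, laminin in plating drop), exposed from plating through DIV 12 with compound renewed at DIV 5 and 9. Mean network-spike duration recorded DIV 5, 7, 9, 12; trapezoidal AUC across days, DMSO baseline.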
# [8] = CCTE_Shafer_MEA_dev_network_spike_duration_std: CCTE's Neural Network Formation Assay for Standard Deviation of Network Spike Duration, Shafer Lab (AID 2284052);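 further: area under curve of spike duration SD across recording days 5 to 12; hits are decreases in network spike duration SD versus DMSO vehicle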
# In short: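 Primary rat cortical neurons on PEI-coated 16-electrode MEA wells, exposed from plating day 0 through day 12 with compound renewed at DIV 5 and 9. Network spike duration SD recorded on days 5, 7, 9, 12, collapsed as trapezoidal AUC; loss-of-signal fit versus DMSO.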
# [9] = CCTE_Shafer_MEA_dev_per_network_spike_spike_number_mean: CCTE's Neural Network Formation Assay for Mean Number of Spikes in a Network Spike, Shafer Lab (AID 2284053)
# In short: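 Primary rat cortical neurons on 48-well, 16-electrode MEA plates were exposed from plating to DIV 12, with dosing renewed on DIV 5 and 9. Spikes per network spike (0.05 s peak window) were recorded on DIV 5, 7, 9 and 12 and collapsed as trapezoidal AUC versus DMSO.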
# [10] = CCTE_Shafer_MEA_dev_per_network_spike_spike_percent: CCTE's Neural Network Formation Assay for Percent of Spikes in a Network Spike, Shafer Lab (AID 2284054)
# In short: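 Rat primary cortical cultures, 1.5 x 10^5 cells/well on MEA. Continuous compound exposure d0–12, medium/compound renewed DIV 5, 9. Network-spike spike % (0.05 s peak window), AUC over 4 recordings, DMSO baseline.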
# [11] = CCTE_Shafer_MEA_dev_LDH: CCTE's Lactate Dehydrogenase Assay for Cytotoxicity in the Neural Network Formation Assay, Shafer Lab (AID 2284068; active means hit-call score of the fitted dose curve at least 0.9, where 1 is the maximum;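 further: exposure for twelve days from plating with re-dosing on DIV 5 and 9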)
# In short: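 Primary rat cortical neurons were plated on PEI/laminin MEA plates and exposed from day 0 for twelve days, with compound renewed at DIV 5 and 9. Cytotoxicity was determined by spectrophotometric LDH assay relative to DMSO.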
# [12] = CCTE_Shafer_MEA_dev_AB: CCTE's Alamar Blue Assay for Cytotoxicity in the Neural Network Formation Assay, Shafer Lab (AID 2284083; active means hit-call score of the fitted dose curve at least 0.9, where 1 is the maximum;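 further: twelve days of exposure from plating with re-dosing on DIV 5 and 9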)
# In short: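 Primary rat cortical neurons on PEI-coated 48-well MEA plates, 1.5 x 10^5 cells/well in laminin drop; compound exposure from day 0 of plating for twelve days, renewed at medium changes on DIV 5 and 9. Viability read as resazurin reduction by fluorescence, relative to DMSO.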
# [13] = CCTE_Shafer_MEA_dev_mutual_information_norm: CCTE's Neural Network Formation Assay for Mutual Information Normalization, Shafer Lab (AID 2284091)
# In short: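 Developing rat cortical networks on 16-electrode MEA wells are treated throughout formation (DIV 0–12). Shared electrode information is recorded four times, converted to area-under-curve, and fitted for decreases against DMSO vehicle.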
# [14] = CCTE_Shafer_MEA_dev_correlation_coefficient_mean: CCTE's Neural Network Formation Assay for Mean Correlation Coefficient, Shafer Lab (AID 2284093)
# In short: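 Spontaneous activity recorded on days 5, 7, 9 and 12 post-plating; pairwise spike correlations are averaged across active electrodes and collapsed to an area-under-curve. Rat cortical cultures are dosed from plating through 12 days, with compound renewed at media changes.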
# [15] = TAMU_PeakParms_SingleDonor1434_Chronotropy: Texas A&M University (TAMU) 1.5-hr Human Induced Pluripotent Stem Cell (iPSC)-derived Cardiomyocytes Calcium (Ca+2) Flux Assay for Cardiotoxicity: Chronotropy (changes in peak frequency) (AID 2284217); conditions: actives raise or lower the signal
# In short: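 iPSC-derived cardiomyocytes (single donor 1434) dosed at 0.2, 1, 10 and 100 uM in 0.5% DMSO for 1.5 h at 37C; Ca2+ dye fluorescence gave average beat frequency. Zero-beat points removed; bidirectional fit versus DMSO, POD as EC05.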
# [16] = TAMU_HCS_1.5hr_SingleDonor1434_Cytotoxicity: Cytotoxicity Assessment using High-content Screening (HCS) Fluorescent Imaging for the Texas A&M University (TAMU) 1.5-hr Human Induced Pluripotent Stem Cell (iPSC)-derived Cardiotoxicity Assay (AID 2284234; active means hit-call score of the fitted dose curve at least 0.9, where 1 is the maximum)
# In short: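 Human iPSC-derived cardiomyocytes dosed at 0.2, 1, 10, 100 uM final (0.5% DMSO) for 90 min at 37 C. Hoechst 33342-stained nuclei counted by 10x high-content imaging; POD is EC10, a 10% drop in total cell count versus DMSO.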
# [17] = TAMU_PeakParms_SingleDonor1434_Asystole: Texas A&M University (TAMU) 1.5-hr Human Induced Pluripotent Stem Cell (iPSC)-derived Cardiomyocytes Calcium (Ca+2) Flux Assay for Cardiotoxicity: Asystole (quiescence of beating) (AID 2284328; active means hit-call score of the fitted dose curve at least 0.9, where 1 is the maximum)
# In short: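 Average Ca2+-flux peak frequency (beats/s) was recorded in single-donor iPSC-derived cardiomyocytes after 90 min exposure (0.2–100 uM final, 0.5% DMSO). Asystole POD set as EC95 against DMSO, no preprocessing.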
smiles,measurement,setting,value
c1ccc2cc3c(cc2c1)-c1cccc2cccc-3c12,outcome,[1],inactive
same,outcome,[2],inactive
same,outcome,[3],inactive
same,outcome,[4],inactive
same,outcome,[5],inactive
same,outcome,[6],inactive
same,outcome,[7],inactive
same,outcome,[8],inactive
same,outcome,[9],inactive
same,outcome,[10],inactive
same,outcome,[11],inactive
same,outcome,[12],inactive
same,outcome,[13],inactive
same,outcome,[14],inactive
same,AC50,[15],9.92 µM (active)
same,outcome,[16],inactive
same,outcome,[17],inactive
